Compound activity: PubChem BioAssay, National Center for Advancing Translational Sciences (NCATS)
Tau fibril FP – qHTS for Inhibitors of Tau Fibril Formation, Fluorescence Polarization; Microtubule-associated protein tau (Homo sapiens), P10636; K18 P301L tau heparin fibrillization, Alexa594 FP, 6 h; Potency, µM (top dose mostly 57.7 µM), actives largely listed as inhibitors; hit rate 0.39% among 280,000; AID 1468, 2008; further: nearly all actives have a fitted effect of over 55% in size
Target sequence (P10636 561-689 P618L limits assumed): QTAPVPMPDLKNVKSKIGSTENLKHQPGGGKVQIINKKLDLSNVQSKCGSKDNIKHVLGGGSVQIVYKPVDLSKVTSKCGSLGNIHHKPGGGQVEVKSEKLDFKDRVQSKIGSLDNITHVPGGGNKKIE
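Human tau K18 […] P301L fragment, 15 uM unlabeled plus 0.24 uM Alexa 594-labeled tau (final), with compound and 20 uM heparin in 100 mM sodium acetate pH 7; 6 hr at 37 C, then Alexa 594 FP read.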
FBPA coupling cs – qHTS Assay for Inhibitors of Fructose-1,6-bisphosphate Aldolase from Giardia Lamblia: Coupling assay counterscreen; coupling enzyme system counterscreen, AmpLite Red fluorescence; activity change, negative = inhibition, % at 58.2 µM, hits read low; hit rate 0.67% among 290,000; AID 2472, 2010; in the data active means activity change below about -30%
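Activity here indicates interference with the coupling reaction, not aldolase inhibition. Compounds at 57.5 uM final met coupling enzymes for 10 min at RT; substrate and AmpLite Red detection followed, with a 525/598 nm fluorescence read after 20 min.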
JMJD2E inh – qHTS Assay for Inhibitors of Human Jumonji Domain Containing 2E (JMJD2E). Lysine-specific demethylase 4E (Homo sapiens), B2RXH2. JMJD2E catalytic domain, FDH-coupled NADH fluorescence (FDH is formaldehyde dehydrogenase). Potency, µM (doses to about 57.1 µM), actives largely listed as inhibitors. hit rate 1.6% among 230,000. AID 2147, 2009; active means well fitted inhibition curve with a large enough effect, not every such curve was filed as active; inconclusive means small, poorly fitted or top-dose-only effect, or another doubt; inactive means no such curve, though single readings can be large or run the other way; further: nearly all actives have a fitted effect of over 50% in size
Target sequence (B2RXH2 1-337 limits assumed): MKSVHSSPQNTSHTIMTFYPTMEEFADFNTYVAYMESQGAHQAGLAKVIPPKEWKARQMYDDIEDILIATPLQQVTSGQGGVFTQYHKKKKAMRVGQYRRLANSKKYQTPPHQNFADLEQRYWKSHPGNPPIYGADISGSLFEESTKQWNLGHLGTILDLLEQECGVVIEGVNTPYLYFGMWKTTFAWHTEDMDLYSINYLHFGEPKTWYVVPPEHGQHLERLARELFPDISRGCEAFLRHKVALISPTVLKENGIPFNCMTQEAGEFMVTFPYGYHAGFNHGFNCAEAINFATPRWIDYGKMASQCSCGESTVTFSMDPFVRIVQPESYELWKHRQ
Tau fibril ThT – qHTS for Inhibitors of Tau Fibril Formation, Thioflavin T Binding; recombinant tau K18 P301L, heparin-induced fibrillization, ThT fluorescence; Potency, µM (top dose mostly 57.4 µM), usual class: inhibitors; Microtubule-associated protein tau (Homo sapiens), P10636; hit rate 2.1% among 270,000; AID 1460, 2008; further: nearly all actives have a fitted effect of over 55% in size
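Fibril formation assay: tau K18 P301L at 15 uM with trace Alexa 594 label, heparin inducer 20 uM, pH 7 sodium acetate buffer, 37 C for 6 hr; endpoint ThT signal.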
Tau fluor cs – Counterscreen qHTS for Inhibitors of Tau Fibril Formation, Fluorescence Polarization. tau K18 P301L (four-repeat tau fragment) Alexa594 fluorescence, heparin fibrillization. Potency, µM (doses to about 57.7 µM). hit rate 0.93% among 280,000; further: nearly all actives have a fitted effect of over 55% in size
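Human K18 P301L tau (15 uM unlabeled plus 0.24 uM Alexa 594-labeled, final) in 100 mM sodium acetate pH 7 was mixed with compound and 20 uM heparin and incubated 6 hr at 37 C.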
Numbers stand for hits; [ ] = remark or other dose. Shown are actives, neighbours in structure and some others; about 3% of the full set was active somewhere. Unless noted, the call rests on the fitted dose curve; in most records, active means well fitted curve in the direction sought with a large enough effect; inconclusive means small, poorly fitted or top-dose-only effect, or another doubt; inactive means no such curve, though single readings can be large; an effect the other way counts as inactive or inconclusive.

Screening COc1cc(/C=C/c2ccc3c(Br)cc(Br)c(O)c3n2)ccc1O returned Tau fibril FP inactive, FBPA coupling cs inactive, JMJD2E inh inconclusive, Tau fibril ThT 3.55µM and Tau fluor cs 5.01µM[quencher].
For O=C(CC1Sc2ncnn2C1=O)Nc1ccc(Br)cc1 (stereo unspecified) the results were Tau fibril FP inactive, FBPA coupling cs inactive, JMJD2E inh 2.24µM, Tau fibril ThT inconclusive and Tau fluor cs inactive.
COc1ccc(Cl)cc1NC(=O)CN1C(=O)CSc2ccc(S(=O)(=O)N3CCCC3)cc21 was read as Tau fibril FP inactive, Tau fibril ThT inactive and Tau fluor cs inactive.
`O=C(N/N=C/c1ccc([N+](=O)[O-])o1)c1cc2c(ccc3ccccc32)o1` gave Tau fibril FP inactive, FBPA coupling cs inactive, JMJD2E inh inconclusive, Tau fibril ThT 1.12µM and Tau fluor cs inconclusive.
Screening CCCCc1nc2c(c3c1C[C@H](C)OC3)CN(S(=O)(=O)c1ccc(C)cc1)CC2 returned Tau fibril FP inactive[11.6 µM], FBPA coupling cs inactive, JMJD2E inh inactive[11.4 µM], Tau fibril ThT inactive[11.5 µM] and Tau fluor cs inactive[11.6 µM].
`O=C(COC(=O)c1cc(-c2cccs2)nc2ccccc12)NCc1ccco1` gave Tau fibril FP 20µM, FBPA coupling cs inactive, JMJD2E inh inconclusive, Tau fibril ThT 16µM and Tau fluor cs inactive.
COCc1cc(C)nc(OCC(=O)N/N=C/c2ccc(O)cc2O)c1C#N was read as Tau fibril FP inactive, FBPA coupling cs inactive, JMJD2E inh 25µM, Tau fibril ThT inactive and Tau fluor cs inactive.
`O=C1CC(c2ccco2)CC(O)=C1C=NCC1NCCc2ccccc21` (stereo unspecified) gave Tau fibril FP inactive, FBPA coupling cs inactive, JMJD2E inh 20µM, Tau fibril ThT inconclusive and Tau fluor cs inactive.
Screening Cc1cc(C)c(CN2C(=O)c3ccccc3S(=O)(=O)c3ccc(C(=O)OCC4CCCO4)cc32)c(C)c1 (stereo unspecified) returned Tau fibril FP inactive, Tau fibril ThT inactive and Tau fluor cs inactive.
`O=C(N/N=C/c1ccc([N+](=O)[O-])o1)c1cc2ccccc2o1` gave Tau fibril FP inactive, FBPA coupling cs inactive, JMJD2E inh inactive and Tau fluor cs inactive.
CCOC(=O)c1sc(N2N=C(C)/C(=C\c3ccc(OCC(=O)OC)cc3)C2=O)nc1C was read as Tau fibril FP inactive, FBPA coupling cs inactive, JMJD2E inh 22µM, Tau fibril ThT inconclusive and Tau fluor cs inactive.
For COc1cc(-c2noc(-c3cccc(Cl)c3)n2)cc(OC)c1OC the results were Tau fibril FP inactive, FBPA coupling cs inactive, JMJD2E inh inactive, Tau fibril ThT inactive and Tau fluor cs inactive.
CCOC(=O)C1=C(c2ccccc2)N=c2s/c(=C\c3cccc(O)c3)c(=O)n2C1c1cccs1 (stereo unspecified) was read as Tau fibril FP 13µM, FBPA coupling cs inactive, JMJD2E inh inactive, Tau fibril ThT inconclusive and Tau fluor cs inconclusive.
CCOC(=O)c1nnc(-c2ccccc2)nc1Oc1ccccc1Cl was read as Tau fibril FP inactive, FBPA coupling cs inactive, JMJD2E inh inactive, Tau fibril ThT 14µM and Tau fluor cs inconclusive.
`O=Cc1ccc(-n2cncn2)cc1` gave Tau fibril FP inactive, FBPA coupling cs inactive, JMJD2E inh 7.08µM, Tau fibril ThT inactive and Tau fluor cs inactive.
Screening CNC(=S)N=Nc1c(O)[nH]c2ccc(C(C)C)cc12 returned Tau fibril FP inactive, FBPA coupling cs inactive, JMJD2E inh inactive, Tau fibril ThT 15.8µM and Tau fluor cs inconclusive.
For O=C(CSc1nccn1-c1ccc(F)cc1)Nc1ccc(OC(F)(F)F)cc1 the results were Tau fibril FP inconclusive, Tau fibril ThT inactive and Tau fluor cs inconclusive.
`CC1(C)CC(=O)C2=C(C1)c1c(ccc3ccccc13)NC2c1cc([N+](=O)[O-])cc([N+](=O)[O-])c1O` (stereo unspecified) gave Tau fibril FP inconclusive, FBPA coupling cs inactive, JMJD2E inh inactive, Tau fibril ThT 11µM and Tau fluor cs inconclusive.
`Cc1ccc(-n2cc(C(=O)Oc3ccc(F)cc3)c3ccccc3c2=O)cc1` gave Tau fibril FP inactive, Tau fibril ThT inactive and Tau fluor cs inactive.
N#C/C(=C\C1=C(N2CCOCC2)C(=C\c2ccc(Cl)cc2)/CC1)C(=O)Nc1ccccc1F was read as Tau fibril FP inconclusive, FBPA coupling cs inactive, JMJD2E inh inactive, Tau fibril ThT inconclusive and Tau fluor cs inactive.
Cc1[nH]c(C(=O)N/N=C/c2ccc(C(=O)O)cc2)c(C)c1C(=O)N/N=C/c1ccc(C(=O)O)cc1 was read as Tau fibril FP inactive, FBPA coupling cs inactive, JMJD2E inh inactive, Tau fibril ThT inactive and Tau fluor cs inactive.
`O=C(Nc1ccc(F)cc1)Nc1ccc(N2CCOCC2)c2nonc12` gave Tau fibril FP inactive, FBPA coupling cs inactive, JMJD2E inh inactive, Tau fibril ThT 2.82µM and Tau fluor cs inactive.
Screening O=C(Nc1cccc(Cl)c1)Nc1nnc(CC2=CCCCC2)s1 returned Tau fibril FP 11µM, FBPA coupling cs inactive, JMJD2E inh inactive, Tau fibril ThT inactive and Tau fluor cs inconclusive.
`CC(C)OCCCn1c(=S)[nH]c2ccc(N3CCOCC3)cc2c1=O` gave Tau fibril FP inactive, FBPA coupling cs -44, JMJD2E inh inactive, Tau fibril ThT inactive and Tau fluor cs inactive.
CC(=O)c1ccc(NC(=O)C2=CC(c3ccc(C)cc3)=NS(=O)(=O)N2C)cc1 was read as Tau fibril FP inactive, Tau fibril ThT inactive and Tau fluor cs inactive.
For CCOc1cc(C(=O)Nc2ccc3nc(Nc4cccc(Cl)c4)cc(C)c3c2)cc(OCC)c1OCC the results were Tau fibril FP inactive, Tau fibril ThT inconclusive and Tau fluor cs 2.24µM[quencher].
CCCCCOc1ccc(/C=C/C(=O)Nc2sc(C)c(C)c2C(=O)OCC)cc1OC was read as Tau fibril FP inconclusive, Tau fibril ThT 28µM and Tau fluor cs inactive.
Screening CCc1ccc(-n2c(N3CCN(c4ccc(F)cc4)CC3)nc3ccccc3c2=O)cc1 returned Tau fibril FP inactive, Tau fibril ThT inactive and Tau fluor cs inactive.
`CCOc1cc(-c2nc(-c3ccccc3)c(-c3cc([N+](=O)[O-])ccc3C)[nH]2)ccc1O` gave Tau fibril FP inactive, FBPA coupling cs inactive, JMJD2E inh inactive, Tau fibril ThT inconclusive and Tau fluor cs 11.2µM[quencher].
For CCOCCSc1c(C)cnc2c1c(=O)n(C)c(=O)n2C the results were Tau fibril FP inactive, Tau fibril ThT inactive and Tau fluor cs inactive.
`CC/C(=N\NC(=O)C(N)=O)c1ccccc1O` gave Tau fibril FP inactive, FBPA coupling cs inactive, JMJD2E inh 8.9µM, Tau fibril ThT inconclusive and Tau fluor cs inactive.
